Test systems include SR leukemia; RPMI-8226 leukemia; OVCAR-8 ovarian; OVCAR-5 ovarian; OVCAR-4 ovarian; SK-OV-3 ovarian; IGROV1 ovarian; OVCAR-3 ovarian; HS 578T breast; NCI/ADR-RES ovarian.
Holding throughout (assay): NCI-60 one-dose screen, 48 h (100 = growth as untreated, 0 = no growth, -100 = all killed)
Conditions in all cases: 10 µM unless noted

Compounds without any hit were thinned out: in the full panel of roughly 83,000, 20% have a hit.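 Assay: single dose, 48 h. Readout: percent growth (0 = no net growth; negative = cell death). Active: <10.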 Unmarked numbers belong to inactive results. Calls of active or inactive are those of the source.

This note sets out measurements from PubChem BioAssay (NCI).

Consider `O=C1/C(=C\c2ccccn2)c2ccccc2N1c1c(Cl)cccc1Cl`, for which the growth was -4.3% (active) with SR leukemia; -12.5% (active) in the assay on RPMI-8226 leukemia; 4.47% (active) with OVCAR-8 ovarian; 122% in the assay on OVCAR-5 ovarian; 3.21% (active) in the assay on OVCAR-4 ovarian; 27.4% in the assay on SK-OV-3 ovarian. Besides, the growth in the assay on IGROV1 ovarian is 8.25% (active); in the assay with OVCAR-3 ovarian it was 27.4%; in the assay on HS 578T breast, 22.9%; with NCI/ADR-RES ovarian it was -26.7% (active).
On to `CC1=CC(c2ccco2)=C2C(N)=NNC2N1` (stereo not given), for which the growth in the assay on SR leukemia is 94.2%; with RPMI-8226 leukemia, 106%; in the assay on OVCAR-8 ovarian, 97.7%; in the assay on OVCAR-5 ovarian, 87.7%; in the assay with OVCAR-4 ovarian it was 92.6%; with SK-OV-3 ovarian it was 101%. Also, the growth is 86.9% in the assay with IGROV1 ovarian, 104% in the assay on OVCAR-3 ovarian, 105% with HS 578T breast and 98.9% with NCI/ADR-RES ovarian.
`CCNc1nc(O)c(/C=C2\C=Nc3ncccc32)s1`: the growth in the assay with SR leukemia was 0.377% (active); in the assay on RPMI-8226 leukemia it was 29.1%; in the assay with OVCAR-8 ovarian it was 6.27% (active); in the assay with OVCAR-5 ovarian, 8.67% (active); with OVCAR-4 ovarian, 19.5%; with SK-OV-3 ovarian, -10.3% (active). The growth with IGROV1 ovarian is 21.7%; in the assay on OVCAR-3 ovarian it was -2.07% (active); with HS 578T breast, -15.1% (active); in the assay with NCI/ADR-RES ovarian it was 29.7%.
For the molecule `CNC(C)[C@H]1CCC2C3CC=C4C(=O)[C@@H](NC(=O)C=C(C)C)CC[C@]4(C)C3CC[C@@]21C` (stereo not given in full), the growth was -49.7% (active) with SR leukemia; -43.7% (active) in the assay with RPMI-8226 leukemia; 42.5% with OVCAR-8 ovarian; 66.3% in the assay with OVCAR-5 ovarian; -13.3% (active) with OVCAR-4 ovarian; 46.4% in the assay with SK-OV-3 ovarian. Moreover, the growth is 9.81% (active) in the assay with IGROV1 ovarian, -14% (active) with OVCAR-3 ovarian, 10.2% with HS 578T breast and 39.1% with NCI/ADR-RES ovarian.
Consider `Nc1nc(NC(=O)Nc2ccc(C(=O)O)cc2)nn1-c1ccc(S(N)(=O)=O)cc1`, for which the growth with SR leukemia is 99.5%; in the assay on RPMI-8226 leukemia, 102%; in the assay on OVCAR-8 ovarian, 86.8%; in the assay on OVCAR-5 ovarian, 95.9%; in the assay on OVCAR-4 ovarian, 103%; in the assay on SK-OV-3 ovarian it was 107%. In addition, the growth is 94% in the assay on IGROV1 ovarian, 95.7% with OVCAR-3 ovarian, 88.1% in the assay with HS 578T breast and 103% in the assay on NCI/ADR-RES ovarian.
Take `[2H]C([2H])([2H])Oc1ccc(F)cc1/C=C/C(=O)/C=C(O)/C=C/c1cc(F)ccc1OC([2H])([2H])[2H]`: the growth was 69.4% in the assay on SR leukemia; 90% in the assay on RPMI-8226 leukemia; 88.8% in the assay with OVCAR-8 ovarian; 111% with OVCAR-5 ovarian; 84.3% in the assay on OVCAR-4 ovarian; 104% with SK-OV-3 ovarian. Moreover, the growth in the assay on IGROV1 ovarian was 105%; in the assay on OVCAR-3 ovarian it was 95.6%; in the assay with HS 578T breast, 104%; in the assay on NCI/ADR-RES ovarian it was 89.9%.
`CCN(CC)CCCOc1ccc2ncnc(Nc3ccc(Oc4cccc(C(F)(F)F)c4)c(Cl)c3)c2c1`: the growth is -3.44% (active) in the assay on SR leukemia; -29.8% (active) in the assay with RPMI-8226 leukemia; 16.9% with OVCAR-8 ovarian; 5.73% (active) in the assay on OVCAR-5 ovarian; 7.23% (active) in the assay on OVCAR-4 ovarian; 13.4% in the assay on SK-OV-3 ovarian. Further, the growth was -52.6% (active) in the assay on IGROV1 ovarian, -34.8% (active) in the assay on OVCAR-3 ovarian, -32.8% (active) with HS 578T breast and 2.21% (active) with NCI/ADR-RES ovarian.
Regarding `Cc1ccc(S(=O)(=O)c2nc(-c3ccccc3)oc2Sc2nc3ccccc3s2)cc1`, the growth in the assay with SR leukemia is 15.5%; in the assay with RPMI-8226 leukemia it was 56.7%; in the assay on OVCAR-8 ovarian, 60%; with OVCAR-5 ovarian, 124%; in the assay on OVCAR-4 ovarian it was 55.5%; in the assay on SK-OV-3 ovarian, 116%. Besides, the growth in the assay with IGROV1 ovarian was 80%; in the assay on OVCAR-3 ovarian, 77.9%; with HS 578T breast, 101%; with NCI/ADR-RES ovarian, 70.7%.
As to `CN1C(=O)/C(=C2\SC(=Nc3ccccc3)N(Nc3ccccc3)C2=O)c2ccccc21`, the growth is 117% with SR leukemia; 106% with RPMI-8226 leukemia; 102% in the assay with OVCAR-8 ovarian; 104% in the assay with OVCAR-5 ovarian; 111% in the assay on OVCAR-4 ovarian; 98% in the assay with SK-OV-3 ovarian. In addition, the growth is 79.5% with IGROV1 ovarian, 110% in the assay on OVCAR-3 ovarian, 107% in the assay with HS 578T breast and 102% in the assay on NCI/ADR-RES ovarian.
For `O=C(NCc1cccc(CNC(=O)Nc2nc3ccccc3[nH]2)c1)Nc1nc2ccccc2[nH]1`, the growth in the assay on SR leukemia was 40.1%; with RPMI-8226 leukemia, -18.8% (active); in the assay on OVCAR-8 ovarian it was -52.3% (active); in the assay with OVCAR-5 ovarian, -2.26% (active); with OVCAR-4 ovarian, -75.7% (active); in the assay with SK-OV-3 ovarian it was -19% (active). The growth is 13.7% with IGROV1 ovarian, -42.3% (active) in the assay on OVCAR-3 ovarian, -15.3% (active) in the assay on HS 578T breast and 83.3% in the assay on NCI/ADR-RES ovarian.
As to `COc1ccc(-c2nc(/C=C3\C(=O)N(C)c4ccccc43)c3ccccn23)cc1`, the growth in the assay on SR leukemia was -7.02% (active); with RPMI-8226 leukemia, 104%; with OVCAR-8 ovarian, 58.6%; with OVCAR-5 ovarian, 85.5%; in the assay on OVCAR-4 ovarian, 47.2%; in the assay with SK-OV-3 ovarian it was 66.8%. The growth in the assay on IGROV1 ovarian was 69.7%; in the assay on OVCAR-3 ovarian, 94.3%; in the assay with HS 578T breast, 41.3%; in the assay on NCI/ADR-RES ovarian, 77.6%.
Regarding `COc1ccc(C#Cc2ccc(=O)oc2-c2cc(OC)c(OC)c(OC)c2)cc1O`, the growth with SR leukemia was 13.7%; in the assay on RPMI-8226 leukemia, 18.2%; in the assay on OVCAR-8 ovarian, 69.6%; in the assay on OVCAR-5 ovarian, 43%; in the assay on OVCAR-4 ovarian it was 69%; in the assay with SK-OV-3 ovarian it was 47.2%. The growth was 37.5% in the assay on IGROV1 ovarian, -4.92% (active) with OVCAR-3 ovarian, 54.5% in the assay on HS 578T breast and 19.6% in the assay on NCI/ADR-RES ovarian.
Take `Cc1ccc(S(=O)(=O)N2CCC(=O)c3ccccc32)cc1`: the growth with SR leukemia was 39.1%; in the assay on RPMI-8226 leukemia, 106%; in the assay with OVCAR-8 ovarian it was 103%; with OVCAR-5 ovarian it was 91%; in the assay on OVCAR-4 ovarian, 99.3%; in the assay with SK-OV-3 ovarian it was 62.2%. The growth in the assay with IGROV1 ovarian was 85.2%; in the assay with OVCAR-3 ovarian, 63.4%; in the assay on HS 578T breast it was 71.7%; with NCI/ADR-RES ovarian it was 72.6%.
Take `CCOC(=O)CC1CSC(Nc2ccccc2)=N1` (stereo not given): the growth is 98.5% with SR leukemia; 105% in the assay on RPMI-8226 leukemia; 101% with OVCAR-8 ovarian; 104% in the assay on OVCAR-5 ovarian; 112% with OVCAR-4 ovarian; 105% with SK-OV-3 ovarian. Besides, the growth in the assay with IGROV1 ovarian was 103%; in the assay with OVCAR-3 ovarian, 102%; with HS 578T breast, 103%; with NCI/ADR-RES ovarian, 99.8%.
